# The sample as a whole holds a higher share of hits than the screen did.
# GluA2 TARP mod = modulators of GluA2-stargazin AMPA receptor complexes, primary screen, cell-based, membrane potential dye. 40,000 compounds, 3.5% hits. calls only at 30 µM. Voltage-dependent calcium channel gamma-2 subunit (Mus musculus) + Glutamate receptor 2 …. HEK293 GluA2+stargazin, membrane potential dye (FDSS), glutamate EC50; hits were called plate by plate, in both directions;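 active means any of four per-well response measures lying three or more SD from its plate-wide compound average, in either direction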
# Target sequence (O88602 whole entry, looked up): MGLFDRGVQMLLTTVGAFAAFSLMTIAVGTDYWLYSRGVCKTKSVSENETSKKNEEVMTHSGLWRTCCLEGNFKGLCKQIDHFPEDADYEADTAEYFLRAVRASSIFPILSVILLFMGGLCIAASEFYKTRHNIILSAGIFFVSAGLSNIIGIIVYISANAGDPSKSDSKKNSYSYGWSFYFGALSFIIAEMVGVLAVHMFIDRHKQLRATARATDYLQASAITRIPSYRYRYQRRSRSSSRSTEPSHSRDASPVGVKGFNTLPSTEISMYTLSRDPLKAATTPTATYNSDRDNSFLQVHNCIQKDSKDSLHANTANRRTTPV
# Target sequence (P19491 whole entry, looked up): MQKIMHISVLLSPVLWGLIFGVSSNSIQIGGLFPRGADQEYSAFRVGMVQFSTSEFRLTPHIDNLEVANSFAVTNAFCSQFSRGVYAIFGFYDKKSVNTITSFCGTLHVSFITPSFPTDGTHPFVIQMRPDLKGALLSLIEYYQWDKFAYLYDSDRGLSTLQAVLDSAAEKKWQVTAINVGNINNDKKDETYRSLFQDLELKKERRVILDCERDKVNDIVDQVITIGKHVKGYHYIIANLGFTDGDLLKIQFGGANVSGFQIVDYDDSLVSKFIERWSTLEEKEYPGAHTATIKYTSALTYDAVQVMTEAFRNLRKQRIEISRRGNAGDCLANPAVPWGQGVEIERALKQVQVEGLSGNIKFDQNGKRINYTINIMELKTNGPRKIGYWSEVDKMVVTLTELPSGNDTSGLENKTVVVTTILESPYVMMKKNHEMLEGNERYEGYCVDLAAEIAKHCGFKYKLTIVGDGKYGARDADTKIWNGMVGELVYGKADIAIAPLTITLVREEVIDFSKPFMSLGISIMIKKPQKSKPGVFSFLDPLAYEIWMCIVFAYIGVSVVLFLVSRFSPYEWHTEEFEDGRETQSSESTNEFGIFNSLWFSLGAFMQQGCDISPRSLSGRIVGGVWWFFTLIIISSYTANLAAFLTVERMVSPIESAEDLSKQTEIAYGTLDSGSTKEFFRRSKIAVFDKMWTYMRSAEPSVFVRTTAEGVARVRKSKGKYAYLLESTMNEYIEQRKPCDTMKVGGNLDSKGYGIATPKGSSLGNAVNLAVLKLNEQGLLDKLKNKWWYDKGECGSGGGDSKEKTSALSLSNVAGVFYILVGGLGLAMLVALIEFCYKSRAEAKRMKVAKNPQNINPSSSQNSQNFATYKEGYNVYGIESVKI
# GIRK2 act = activators of NPY4-receptor-primed GIRK2 channels, summary, cell-based, HEK293, thallium flux; HEK293 GIRK2/NPY4 cells, thallium flux fluorescence; activation (% efficacy), % for hits at 37.5 µM; 34,000 tested, under 10 active; G protein-activated inward rectifier potassium channel 2 (Homo sapiens), P48051; AID 1259324, 2017;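 active means primary screen hit, no activity in plain HEK293 cells, and in GIRK2-only cells above 5% efficacy rising with concentration; inactive means the rest, including fluorescent compounds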;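 further: efficacy is normalized control-subtracted fluorescence 15 s after thallium addition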
# * hit, by the source's call; i = inactive; x = not tested or not shown; + = active, no number; [ ] = another dose, or the depositor's remark.
SMILES,GluA2 TARP mod,GIRK2 act
CCc1cc(S(=O)(=O)N2CCN=C2c2ccccc2)ccc1OC,+,i
O=C(c1ccccc1F)N1CCC(Cn2cccn2)CC1,i,i
COc1ccccc1NC(=O)CSc1ccc(-c2cc(OC)c(OC)c(OC)c2)nn1,i,i
Cc1ccnc(NS(=O)(=O)c2ccc(NC(=O)c3nc(-c4cnccn4)no3)cc2)n1,i,i
COc1ccc(S(=O)(=O)N2CCN(Cc3nnnn3-c3ccc(C)cc3)CC2)cc1C,+,i
COc1cccc(C(CNC(=O)Nc2ccc(Cl)cc2)N2CCOCC2)c1 (configuration not stated),+,i
O=C(c1ccc(S(=O)(=O)N2CCOCC2)cc1)N(C(=O)N1CCCCC1)c1cccc(Cl)c1,+,i
O=C(CCc1csc(NC(=O)c2ccccc2)n1)Nc1nc2ccc(Cl)cc2s1,i,i
CCOCC(=O)Nn1cnc2c(cnn2C(C)(C)C)c1=O,+,x
COCCN1COc2ccc3c(=O)c(-c4ccc(F)cc4)c(C)oc3c2C1,i,i
Cn1c(=O)c2c(nc(N=Nc3c(O)[nH]c4ccccc34)n2CCc2ccccc2)n(C)c1=O,i,x
Cc1ccc(-c2cc(C(F)F)n3ncc(C(=O)N4CCC(C)CC4)c3n2)cc1,+,x
COc1cccc(C(CNS(=O)(=O)c2cc(C)c(C)cc2OC)N2CCOCC2)c1 (configuration not stated),i,x
Cc1ccccc1-c1ccc(N2CCN(C(=O)Cc3cccs3)CC2)nn1,i,i
COc1ccc(NC(=O)Cn2cc(-c3nnc(-c4ccccc4)o3)c3ccccc32)cc1,i,i
CCc1nnsc1C(=O)Nc1ccc(S(=O)(=O)N2CCC(C)CC2)cc1,i,i
COc1ccc(-c2nnc(NC(C)=O)o2)cc1OC,+,i
CN(C)C(CNC(=O)C(=O)Nc1ccc(OC(F)(F)F)cc1)c1ccccc1Cl (configuration not stated),i,i
O=C(NCC(c1cccs1)N1CCOCC1)NC1CCCCC1 (configuration not stated),i,i
CCOC(=O)Cn1c(=O)c2c(nc3n(-c4ccc(Oc5ccccc5)cc4)c(C)c(C)n23)n(C)c1=O,i,x
COc1ccc(C(=O)NCC(c2ccc(F)cc2)N2CCOCC2)cc1 (configuration not stated),i,x
CCN(C1CCCCC1)S(=O)(=O)c1ccc(C(=O)Nc2ncnc3sccc23)cc1,+,i
COc1ccc(S(=O)(=O)Nc2nc(CCC(=O)Nc3nnc(C)s3)cs2)cc1,+,i
Cn1cc(/C=C2\SC(=O)N(CCCC(=O)O)C2=O)c2ccccc21,i,x
COC1CS(=O)(=O)CC1OC (configuration not stated),+,x
SMILES,GluA2 TARP mod,GIRK2 act
COc1ccc(S(=O)(=O)N2CCOC23CCN(C(=O)c2cc(C)oc2C)CC3)cc1,i,i
COc1ccc(-c2nnc(NC(=O)CCc3ccccc3)o2)cc1OC,i,i
O=C(Cc1noc2ccccc12)NC1CCCCC1N1C(=O)CSC1=O (configuration not stated),i,i
CCOC(=O)C1CCCN(C(=O)Cn2cnc(-c3cccs3)cc2=O)C1 (configuration not stated),i,i
CCOc1nn(CC)cc1-c1nnc(SCC(=O)N2CCC(C)CC2)n1C,i,i
Cc1ccc(-n2ccnc2N2CCN(C(=O)COc3ccccc3F)CC2)cc1,i,i
Cc1ccc(NC(=O)CSc2nccnc2N2CCSCC2)c(Br)c1,i,i
O=[N+]([O-])c1cccc(S(=O)(=O)NCC2COC3(CCCCC3)O2)c1 (configuration not stated),+,i
O=C(Nc1ccccc1)Nc1ccc2c(c1)N(C(=O)c1ccccc1)CCC2,x,i
COc1ccc(Cl)cc1NC(=O)C(=O)NCC(c1cccs1)N(C)C (configuration not stated),+,i
COc1ccc(-c2nnc(NC(=O)c3ccc(F)cc3)o2)cc1OC,i,i
O=c1ccc(-c2ccco2)nn1CCCNS(=O)(=O)c1ccc2c(c1)OCCO2,i,i
O=C(Nn1cnc2c(cnn2-c2ccccc2)c1=O)c1cc(Br)ccc1Cl,i,i
Cc1csc(-c2cc3ccc(OC(=O)CCCCl)cc3oc2=O)n1,+,x
COc1cccc(CNC(=O)C(=O)Nc2ccc3c(c2)N(C(=O)C(C)C)CCC3)c1,+,i
CC(C)N1CCC(CNC(=O)C(=O)NCc2ccc3c(c2)OCO3)CC1,i,i
Cc1ccc(C)c(Sc2cc(N3CCC(C(=O)NCCN4CCCC4)CC3)ncn2)c1,i,i
COc1cccc(C(CNC(=O)C(=O)NCc2cccs2)N2CCOCC2)c1 (configuration not stated),i,i
Cc1ccc(S(=O)(=O)N2CCCCC2CC(=O)NC2CCCCC2)cc1 (configuration not stated),i,x
O=S(=O)(NCC(O)(c1ccccc1)C(F)(F)F)c1ccc(F)c(Cl)c1 (configuration not stated),i,i
CN(C)C(CNC(=O)c1c(F)cccc1F)c1cccc2ccccc12 (configuration not stated),+,x
CCCc1c(C(=O)Nc2ccccc2F)nnn1-c1ccccc1,i,7.0%*[25 µM]
O=C(Nc1ccc(F)cc1)N1CCC2(CC1)NC(=O)N(Cc1ccc(Cl)cc1)C2=O,x,i
Cc1ccc(C)c(S(=O)(=O)N2CCN(c3ccc4nnc(-c5ccco5)n4n3)CC2)c1,i,i
CCOc1ccc(-n2nnnc2SC(C)C(=O)Nc2ccccc2C(=O)OC)cc1 (configuration not stated),+,x
SMILES,GluA2 TARP mod,GIRK2 act
CN(C)S(=O)(=O)N1CCN(c2ccc(N3CCOCC3)nn2)CC1,i,i
COc1ccc(Br)cc1S(=O)(=O)Nc1cc(Cl)ccc1O,+,i
COc1ccccc1-c1coc2cc(OCc3ccc(F)cc3)ccc2c1=O,i,x
Cc1cc(C(F)F)n2ncc(C(=O)NC3CCCCCC3)c2n1,i,x
O=C(Nc1cc(-c2ccccc2)nn1CCO)c1ccco1,i,i
COc1cc(/C=C2\SC(=S)N(c3cccc(C)c3C)C2=O)ccc1O,+,x
Cc1ccnc(NC(=O)c2ccc(=O)n(Cc3cccc([N+](=O)[O-])c3)c2)c1,+,i
CC(C)n1nccc1-c1nnc(NC(=O)/C=C/c2ccccc2Cl)o1,i,i
COc1ccc(S(=O)(=O)c2cc3ccccc3oc2=O)cc1,i,i
COc1ccccc1OCC(=O)Nc1ccc(OC)c(N2CCCCC2=O)c1,i,i
O=C(NCC(O)(c1cccs1)C1CC1)C1(c2ccc(Cl)cc2)CCCC1 (configuration not stated),i,i
CC1=C(C(=O)Nc2cccc(C(F)(F)F)c2)C(c2ccc(F)cc2)C2=C(CCCC2=O)N1 (configuration not stated),i,x
O=C(NCC(O)(c1ccco1)C1CC1)NC1CCCCC1 (configuration not stated),+,i
COc1ccc(C(=O)Nc2cc3c4c(c2)CCN4C(=O)CC3)cc1,+,i
O=C(NCC(c1ccc(F)cc1)N1CCOCC1)C1CCCCC1 (configuration not stated),+,x
O=C(CSc1nc(=O)n(CCO)c2c1CCC2)Nc1ccc(F)c([N+](=O)[O-])c1,+,i

# Assay outcomes: PubChem BioAssay, several laboratories
